We go through seven compounds from PubChem BioAssay (EPA / NIEHS).

Each structure is given as a SMILES string. Calls of active or inactive are those of the source. Rule for the calls: active = hit-call score of the fitted dose curve at least 0.9, where 1 is the maximum; inactive = score below 0.9.

The nature of assay [1]: ATG_E_Box_CIS: Attagene CIS-FACTORIAL HepG2 Assay for human Enhancer Box (E-box) (AID 2282936). The note with it: HepG2 E-box cis-reporter transcription, actives raise or lower the signal. In outline: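 DMSO served as negative control and baseline for bidirectional fitting. Human hepatoma HepG2 cells, transiently transfected with cis-reporter constructs, were dosed 24 h; reporter mRNA read by RT-PCR and capillary electrophoresis.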

The nature of assay [2]: ATG_M_61_CIS: Attagene CIS-FACTORIAL HepG2 Assay for M61 Transcription Factor (Internal Marker) (AID 2282937). The note with it: HepG2 Attagene CIS-FACTORIAL M61 internal marker reporter; actives raise or lower the signal. In outline:
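HepG2 cells transiently transfected with multiplexed cis-promoter reporter units reporting endogenous transcription factor activity, measured 24 h after dosing. Reporter mRNA quantified by RT-PCR and capillary electrophoresis; bidirectional fit against DMSO baseline.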

The nature of assay [3]: ATG_EGR_CIS: Attagene CIS-FACTORIAL HepG2 Assay for human Early Growth Response 1 (EGR1) (AID 2282938). The note with it: HepG2 Attagene CIS-FACTORIAL EGR reporter mRNA; actives raise or lower the signal. In outline:
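HepG2 cells transiently transfected with cis-element-driven multiplexed reporter units, dosed for 24 h. EGR1-element reporter mRNA quantified by RT-PCR, 6-FAM labelling, HpaI digestion and capillary electrophoresis; bidirectional fit versus DMSO.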

Assay [4] in a line: ATG_M_19_CIS: Attagene CIS-FACTORIAL HepG2 Assay for M19 Transcription Factor (Internal Marker) (AID 2282939). Conditions: HepG2 Attagene CIS-FACTORIAL M19 internal marker reporter; actives raise or lower the signal. In outline:
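Chemical-treated HepG2 (24 h) with MRTU constructs; reporter transcripts detected by fluorescent RT-PCR fragment analysis on capillary electrophoresis. Internal background marker, DMSO as baseline.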

The nature of assay [5]: ATG_ERE_CIS: Attagene CIS-FACTORIAL HepG2 Assay for Estrogen Response Element (ERE) (AID 2282940). Conditions: HepG2 ERE cis-reporter, Attagene RNA transcript; actives raise or lower the signal. In outline: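 Human liver cells (HepG2) bearing transiently transfected, promoter-regulated reporter units were exposed 24 h. Reporter mRNA induction was detected by capillary electrophoresis of labelled RT-PCR products and fitted bidirectionally to DMSO.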

A short description of assay [6]: ATG_Ets_CIS: Attagene CIS-FACTORIAL HepG2 Assay for human Erythroblast Transformation Specific (ETS) (AID 2282941). Conditions: HepG2 ETS cis-reporter transcription, actives raise or lower the signal. Summed up:
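Human HepG2 hepatoma cells were transiently transfected with promoter-driven reporter constructs and treated for 24 hours. Reporter transcripts were quantified by RT-PCR with fluorescent primer extension; bidirectional curve fitting used DMSO as reference.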

Assay [7] concerns the target Hepatocyte nuclear factor 3-beta (Homo sapiens) (UniProt Q9Y261). The experiment in a line: ATG_FoxA2_CIS: Attagene CIS-FACTORIAL HepG2 Assay for human Forkhead box A2 (FOXA2) (AID 2282942). The note with it: HepG2 cis-reporter transcription factor activity, 24 h; actives raise or lower the signal. Summed up: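 HepG2 transiently transfected with a multiplexed cis-promoter reporter library read endogenous FOXA2 activity. After 24 h compound exposure, reporter mRNA was quantified by RT-PCR, HpaI digestion and capillary electrophoresis. Bidirectional fit against DMSO.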

Assay [8] can be described thus: ATG_GATA_CIS: Attagene CIS-FACTORIAL HepG2 Assay for human GATA Binding Protein (AID 2282944). The note with it: HepG2 GATA cis-element reporter, Attagene multiplex mRNA; actives raise or lower the signal. In outline: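 Transfected cis-reporter HepG2 cells were treated with chemicals for 24 hours. Total RNA was then converted to cDNA, amplified with reporter-specific primers and analysed by fluorescent capillary electrophoresis, using DMSO-treated wells as baseline.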

A short description of assay [9]: ATG_GLI_CIS: Attagene CIS-FACTORIAL HepG2 Assay for human Zinc Finger Protein GLI1 (AID 2282945). Conditions: HepG2, Attagene cis-factorial reporter mRNA, GLI element; actives raise or lower the signal. Summed up: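 Bidirectional curve fits relative to DMSO, using reporter mRNA levels from RT-PCR plus capillary electrophoresis. Cells were HepG2 transiently carrying cis-regulated reporter constructs, harvested 24 h after dosing.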

Assay [10] can be described thus: ATG_ISRE_CIS: Attagene CIS-FACTORIAL HepG2 Assay for human Interferon Regulatory Factor 1 (IRF1) binding to an Interferon-Stimulated Response Element (ISRE) (AID 2282948). The note with it: HepG2 ISRE cis-reporter (Attagene), mRNA transcription readout; actives raise or lower the signal. Summed up:
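Cell-based cis-reporter assay; HepG2; 24 h exposure; reporter mRNA by RT-PCR plus capillary electrophoresis fluorescence; activity in either direction scored relative to DMSO.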

A short description of assay [11]: ATG_M_32_CIS: Attagene CIS-FACTORIAL HepG2 Assay for M32 Transcription Factor (Internal Marker) (AID 2282949).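 Note: background control marker of the multiplexed CIS panel rather than a real target.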 The note with it: HepG2 Attagene cis-factorial M32 reporter, mRNA; actives raise or lower the signal. In outline: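 Following 24 h chemical exposure of HepG2 cells transiently expressing cis-promoter reporter constructs, reporter transcript levels were determined by RT-PCR with fluorescent labelling and capillary electrophoresis, then fitted bidirectionally against DMSO.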

Assay [12] has as its target Hypoxia-inducible factor 1-alpha (Homo sapiens) (UniProt Q16665). The experiment in a line: ATG_HIF1a_CIS: Attagene CIS-FACTORIAL HepG2 Assay for human Hypoxia Inducible Factor 1 (HIF1A) (AID 2282951). Conditions: HepG2 Attagene cis-factorial HIF1a reporter transcription; actives raise or lower the signal. In outline:
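HepG2 cells transiently transfected with multiple cis-regulated reporter transcription units measure endogenous transcription factor activity. After 24 h exposure, reporter mRNA is quantified by RT-PCR with 6-FAM labelling, HpaI digestion and capillary electrophoresis. Bidirectional fitting against DMSO.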

Assay [13] concerns the target Hepatocyte nuclear factor 6 (Homo sapiens) (UniProt Q9UBC0). The experiment in a line: ATG_HNF6_CIS: Attagene CIS-FACTORIAL HepG2 Assay for human Hepatocyte Nuclear Factor 6 (HNF6) (AID 2282952). The note with it: HepG2 Attagene cis-factorial HNF6 reporter transcription; actives raise or lower the signal. Summed up: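 HepG2 cells transiently transfected with cis-element-driven multiplexed reporter units measuring endogenous transcription factor activity. After 24 h exposure, reporter mRNA quantified by RT-PCR, FAM-labelled fragments and capillary electrophoresis; bidirectional fitting versus DMSO.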

Assay [14] has as its target Heat shock factor protein 1 (Homo sapiens) (UniProt Q00613). The experiment in a line: ATG_HSE_CIS: Attagene CIS-FACTORIAL HepG2 Assay for human Heat Shock Transcription Factor 1 (HSE) (AID 2282953). Conditions: HepG2 HSE cis-reporter, Attagene RNA transcription; actives raise or lower the signal. In outline:
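Liver-derived HepG2 cells carry transiently introduced multiple reporter units governed by cis promoters. Reporter RNA measured 24 h post-dose through reverse transcription, PCR amplification, fluorescent labelling and capillary electrophoresis, normalised to DMSO.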

Assay [15] can be described thus: ATG_MRE_CIS: Attagene CIS-FACTORIAL HepG2 Assay for human Metal Responsive Element (MRE) (AID 2282954). Conditions: HepG2 MRE cis-reporter transcription, Attagene multiplex; actives raise or lower the signal. In outline:
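After a 24 h chemical exposure, transiently transfected HepG2 cells yield RNA whose reporter sequences are amplified, FAM-labelled and sized by capillary electrophoresis. Curves are fitted bidirectionally relative to DMSO.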

Assay [16] in a line: ATG_PBREM_CIS: Attagene CIS-FACTORIAL HepG2 Assay for human Phenobarbital-responsive Enhancer Module (PBREM) (AID 2282955). The note with it: HepG2 PBREM cis-reporter, Attagene multiplexed transcription; actives raise or lower the signal. Summed up: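 HepG2 cells transiently transfected with multiple cis-regulated reporter units measure endogenous transcription factor activity; 24 h compound exposure. Reporter mRNA quantified by RT-PCR, fluorescent labelling, HpaI digestion and capillary electrophoresis; bidirectional fit versus DMSO.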

A short description of assay [17]: ATG_FoxO_CIS: Attagene CIS-FACTORIAL HepG2 Assay for human Forkhead box O (FoxO) (AID 2282943). Conditions: HepG2 Attagene cis-reporter, FoxO element, mRNA; actives raise or lower the signal. Summed up: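 Endogenous transcription factor activity read from multiplexed cis-promoter reporter transcripts in transiently transfected HepG2, 24 h after dosing. Reporter RNA measured via RT-PCR plus capillary electrophoresis of FAM-labeled products; gain or loss relative to DMSO.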

Assay [18] addresses Bile acid receptor (Homo sapiens) (UniProt Q96RI1). The experiment in a line: ATG_IR1_CIS: Attagene CIS-FACTORIAL HepG2 Assay for human Nuclear Receptor Subfamily 1 Group H Member 4 (NR1H4), IR1 submotif (AID 2282946). The note with it: IR1 reporter transcription, actives raise or lower the signal. In outline:
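Cells (human HepG2) carry transiently transfected cis-promoter reporter transcription units. Compounds are incubated 24 h, total RNA is reverse-transcribed and amplified, and labelled fragments are resolved by capillary electrophoresis. Curves use DMSO as baseline.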

Assay [19] is described as follows: ATG_M_06_CIS: Attagene CIS-FACTORIAL HepG2 Assay for M06 Transcription Factor (Internal Marker) (AID 2282950). The note with it: HepG2 Attagene CIS-FACTORIAL M06 internal marker reporter; actives raise or lower the signal. Summed up: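 Cells (HepG2, transiently carrying cis-driven reporter units) receive chemical for 24 h before RNA isolation. Reporter cDNA is PCR-amplified, FAM-labelled by primer extension, HpaI-digested and sized on a capillary analyser.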

Assay [20] is described as follows: ATG_GRE_CIS: Attagene CIS-FACTORIAL HepG2 Assay for human Glucocorticoid Response Elements (GRE) (AID 2282947). Conditions: HepG2 GRE cis-reporter, Attagene multiplex mRNA; actives raise or lower the signal. Summed up: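 Assay uses human hepatoma HepG2 cells transfected with cis-promoter reporter units, exposed 24 h. mRNA from reporters detected by RT-PCR plus capillary electrophoresis; DMSO serves as negative control and baseline.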

Sequence of Heat shock factor protein 1 (Homo sapiens) (Q00613 whole entry, looked up): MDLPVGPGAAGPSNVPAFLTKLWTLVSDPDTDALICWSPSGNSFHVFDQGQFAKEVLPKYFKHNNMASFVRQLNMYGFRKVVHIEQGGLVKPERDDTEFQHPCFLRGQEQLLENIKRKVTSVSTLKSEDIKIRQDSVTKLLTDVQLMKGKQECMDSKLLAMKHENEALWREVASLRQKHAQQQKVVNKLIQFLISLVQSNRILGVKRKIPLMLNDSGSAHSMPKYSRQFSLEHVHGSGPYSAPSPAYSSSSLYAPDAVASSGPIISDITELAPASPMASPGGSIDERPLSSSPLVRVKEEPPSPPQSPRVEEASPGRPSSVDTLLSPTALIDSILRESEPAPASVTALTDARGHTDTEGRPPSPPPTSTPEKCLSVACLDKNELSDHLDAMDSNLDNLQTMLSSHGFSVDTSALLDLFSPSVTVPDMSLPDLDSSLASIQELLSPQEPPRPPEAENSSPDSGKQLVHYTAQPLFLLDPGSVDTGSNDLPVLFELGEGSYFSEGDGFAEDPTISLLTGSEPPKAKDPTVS
Sequence of Hepatocyte nuclear factor 6 (Homo sapiens) (Q9UBC0 whole entry, looked up, the tested form may be a part): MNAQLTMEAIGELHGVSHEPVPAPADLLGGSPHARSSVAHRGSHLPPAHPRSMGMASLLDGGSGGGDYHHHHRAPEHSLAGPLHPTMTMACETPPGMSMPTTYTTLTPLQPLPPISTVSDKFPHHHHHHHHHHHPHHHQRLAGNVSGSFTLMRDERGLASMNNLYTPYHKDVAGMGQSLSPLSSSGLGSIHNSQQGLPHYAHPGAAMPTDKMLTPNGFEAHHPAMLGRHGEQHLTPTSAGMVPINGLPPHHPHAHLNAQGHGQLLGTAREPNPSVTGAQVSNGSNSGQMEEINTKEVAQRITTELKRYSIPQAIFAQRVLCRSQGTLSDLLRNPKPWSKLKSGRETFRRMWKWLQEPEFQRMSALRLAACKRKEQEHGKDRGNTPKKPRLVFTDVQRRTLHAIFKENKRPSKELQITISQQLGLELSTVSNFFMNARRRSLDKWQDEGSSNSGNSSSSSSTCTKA
Sequence of Hypoxia-inducible factor 1-alpha (Homo sapiens) (Q16665 whole entry, looked up): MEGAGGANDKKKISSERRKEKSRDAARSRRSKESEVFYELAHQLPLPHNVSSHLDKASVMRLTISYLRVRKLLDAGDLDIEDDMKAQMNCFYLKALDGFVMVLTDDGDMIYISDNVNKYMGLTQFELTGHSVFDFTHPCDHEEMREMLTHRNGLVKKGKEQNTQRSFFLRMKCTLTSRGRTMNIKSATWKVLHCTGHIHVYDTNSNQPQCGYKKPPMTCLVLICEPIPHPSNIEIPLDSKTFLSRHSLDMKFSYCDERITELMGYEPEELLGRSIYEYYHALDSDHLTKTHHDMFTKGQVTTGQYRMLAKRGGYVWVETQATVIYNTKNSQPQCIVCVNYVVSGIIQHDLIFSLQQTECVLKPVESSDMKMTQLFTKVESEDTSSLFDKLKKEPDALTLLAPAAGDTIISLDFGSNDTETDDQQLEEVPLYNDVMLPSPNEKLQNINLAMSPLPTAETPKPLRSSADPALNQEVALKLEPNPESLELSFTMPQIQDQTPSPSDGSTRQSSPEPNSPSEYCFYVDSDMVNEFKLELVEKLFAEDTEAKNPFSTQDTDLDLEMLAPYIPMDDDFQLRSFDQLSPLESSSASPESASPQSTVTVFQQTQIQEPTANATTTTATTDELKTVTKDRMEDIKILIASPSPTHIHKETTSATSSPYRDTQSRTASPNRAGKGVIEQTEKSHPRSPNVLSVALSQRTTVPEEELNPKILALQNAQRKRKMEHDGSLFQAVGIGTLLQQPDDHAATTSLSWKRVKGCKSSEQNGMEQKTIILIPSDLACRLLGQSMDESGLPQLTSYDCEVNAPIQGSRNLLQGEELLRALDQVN
Sequence of Hepatocyte nuclear factor 3-beta (Homo sapiens) (Q9Y261 whole entry, looked up): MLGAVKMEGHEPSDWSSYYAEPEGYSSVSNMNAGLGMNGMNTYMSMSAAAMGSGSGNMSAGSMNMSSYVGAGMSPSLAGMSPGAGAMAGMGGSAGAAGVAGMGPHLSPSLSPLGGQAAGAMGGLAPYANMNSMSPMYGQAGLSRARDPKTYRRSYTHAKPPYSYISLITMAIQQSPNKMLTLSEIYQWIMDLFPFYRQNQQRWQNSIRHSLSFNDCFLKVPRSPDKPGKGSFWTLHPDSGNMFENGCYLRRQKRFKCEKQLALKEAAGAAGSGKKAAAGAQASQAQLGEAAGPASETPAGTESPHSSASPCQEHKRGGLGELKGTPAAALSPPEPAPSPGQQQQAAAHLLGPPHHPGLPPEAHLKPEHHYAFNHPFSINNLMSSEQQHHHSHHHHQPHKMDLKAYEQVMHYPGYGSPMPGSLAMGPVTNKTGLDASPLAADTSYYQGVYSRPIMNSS
Sequence of Bile acid receptor (Homo sapiens) (Q96RI1 whole entry, looked up, the tested form may be a part): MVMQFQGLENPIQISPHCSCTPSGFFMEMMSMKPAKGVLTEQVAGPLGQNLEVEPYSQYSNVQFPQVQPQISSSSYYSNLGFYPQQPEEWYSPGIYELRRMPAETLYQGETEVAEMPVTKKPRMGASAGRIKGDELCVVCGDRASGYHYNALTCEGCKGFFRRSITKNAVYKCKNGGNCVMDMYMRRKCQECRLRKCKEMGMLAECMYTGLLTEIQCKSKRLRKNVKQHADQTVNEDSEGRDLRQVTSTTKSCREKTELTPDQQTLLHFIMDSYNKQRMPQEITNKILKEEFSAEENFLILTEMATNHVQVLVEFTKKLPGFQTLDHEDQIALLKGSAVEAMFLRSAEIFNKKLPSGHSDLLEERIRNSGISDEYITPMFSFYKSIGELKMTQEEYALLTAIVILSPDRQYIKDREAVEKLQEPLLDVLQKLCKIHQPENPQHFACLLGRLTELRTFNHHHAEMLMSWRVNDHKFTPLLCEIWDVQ

For `CC(C)(C)C(=O)CCc1ccc(Cl)cc1`, the result in assay [1], in assay [2], in assay [3], in [4], in assay [6] and in assay [7] was inactive. In addition, the result in assay [8], in [9], in assay [10], in [11], in assay [12] and in assay [13] was inactive. The result in [14], in assay [15] and in assay [16] was inactive. For the same compound, in [5], the AC50 (in general, the concentration giving half of the maximal activity seen) is 30.2 µM (active).

`CCCOCCOCCOCCO`: the result in assay [1], in assay [2], in assay [3], in assay [4], in assay [5] and in assay [6] was inactive. The compound was called inactive in assay [17], in assay [8], in assay [9], in [18], in assay [10] and in assay [11]. In addition, the outcome in assay [19], in assay [12], in assay [13], in assay [14] and in assay [15] was inactive.

Regarding `CCCNC(=O)NS(=O)(=O)c1ccc(Cl)cc1`, the result in assay [1], in assay [2], in assay [3], in assay [4], in assay [5] and in [6] was inactive. For the same compound, the call in assay [17], in [8], in assay [9], in assay [20], in [10] and in assay [11] was inactive. Further, the compound was called inactive in assay [12], in assay [13], in assay [14] and in [15].

`CCCCCCC1(C)CCC(=O)O1` (stereo unspecified): the result in assay [1], in [2], in [3], in assay [4], in assay [5] and in assay [6] was inactive. The call in [17], in assay [8], in assay [9], in assay [10], in assay [11] and in assay [19] was inactive. Further, the call in assay [12], in assay [13], in assay [14], in assay [15] and in [16] was inactive.

Take `O=CN1CCCCC1`: the outcome in assay [1], in [2], in assay [3], in assay [4], in [5] and in assay [6] was inactive. In addition, the call in assay [17], in assay [8], in [9], in assay [10], in [11] and in assay [19] was inactive. The call in assay [12], in [13], in [14], in assay [15] and in assay [16] was inactive.

Take `C=CC(=O)OCCC(=O)O`: the outcome in assay [1], in assay [2], in assay [3], in assay [4], in assay [5] and in assay [6] was inactive. For the same compound, the outcome in assay [17], in assay [8], in [20], in assay [10], in [11] and in [12] was inactive. Also, the call in assay [13], in assay [14], in assay [15] and in [16] was inactive.

On to `O=S(=O)(Oc1ccc(Cl)cc1Cl)c1ccccc1`, for which the result in [1], in [2], in [3], in assay [4], in assay [6] and in assay [17] was inactive. In addition, the result in assay [8], in assay [9], in assay [10], in assay [11], in [19] and in assay [12] was inactive. The outcome in assay [13] and in assay [14] was inactive. The half-maximal activity concentration (AC50) in assay [5] was 7.97 µM (active); in assay [15], 32.8 µM (active); in assay [16] it was 7.97 µM (active).
